Measured values from PubChem BioAssay (NCATS).
Inconclusive results are not listed. Activity calls are given as the source filed them. The call rests on the fitted dose curve; in most records, active means well fitted inhibition curve with a large enough effect; inconclusive means small, poorly fitted or top-dose-only effect; inactive means flat fitted curve, though single readings scatter.

tested on: not listed separately; test: qHTS for identification of novel therapeutic agents for treatment of microphthalmiaassociated transcription factor (MiT) renal cell carcinoma (RCC) (AID 1963991); details: TFE3-RCC viability, CellTiter-Glo, 48 h; measured here: UOK145 Z-AUC; stronger effect = lower value
In short: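 Curves over 11 concentrations were fitted to CellTiter-Glo luminescence, scaled between empty wells (0%) and DMSO (100%) viability. Cells were UOK109, UOK124 and UOK145 TFE3-fusion RCC lines at 500/well, exposed 48 hours at 37 C.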

**Q.** Which z-score does the source give for `CC[C@@]1(O)C(=O)OCc2c1cc1n(c2=O)Cc2cc3ccccc3nc2-1` here?
**A.** Its z-score is -3.18.

**Q.** Which z-score does the source give for `CN(C)[C@@H]1C(=O)C(C(N)=O)=C(O)[C@@]2(O)C(=O)C3=C(O)c4c(O)cccc4[C@@](C)(O)[C@H]3[C@H](O)[C@@H]12` here?
**A.** The z-score was 0.671.

**Q.** With `CSCC[C@@H](NC(=O)[C@@H](Cc1ccccc1)NC(=O)CNC(=O)CNC(=O)[C@@H](N)Cc1ccc(O)cc1)C(=O)O` as the compound, how does the z-score read?
**A.** Its z-score is 1.12.

**Q.** With `COc1ccc2c(c1)[C@]13CCCCC1C(C2)N(C)CC3` (stereo partly drawn) as the compound, how does the z-score read?
**A.** The z-score was 0.444.

**Q.** Which z-score does the source give for `COC(=O)[C@@H](N)CCCN=C(N)N[N+](=O)[O-]` here?
**A.** Its z-score is 2.13.

**Q.** Which z-score does the source give for `O=S(=O)(F)Cc1ccccc1` here?
**A.** The z-score was 0.531.

**Q.** Which z-score does the source give for `C[C@]12COC(=O)C[C@@H]1CC[C@@H]1[C@H]2CC[C@@]2(C)[C@H]1CC[C@]2(C)O` here?
**A.** The z-score was 0.397.

**Q.** For `CCc1c(C(=O)C(N)=O)c2c(OCC(=O)O)cccc2n1Cc1ccccc1`, which z-score is on record?
**A.** The z-score was -1.8.

**Q.** With `Cc1ccccc1-n1c(Cn2cnc3c(N)ncnc32)nc2cccc(C)c2c1=O` as the compound, how does the z-score read?
**A.** Its z-score is -1.88.

**Q.** Which z-score does the source give for `COc1cc([C@@H]2c3cc4c(cc3[C@@H](O)C3COC(=O)C32)OCO4)cc(OC)c1O` (stereo partly drawn) here?
**A.** Its z-score is -1.12.

**Q.** With `C[C@@H]1[C@H](O)[C@@H](C)C=CC=CCCC=CC=CC=CC=C[C@H](O[C@H]2O[C@@H](C)[C@H](O)[C@@H](N)[C@@H]2O)CC2O[C@](O)(C[C@@H](O)[C@H](O)CC[C@@H](O)C[C@@H](O)C[C@@H](O)CC(=O)O[C@H]1C)C[C@H](O)[C@H]2C(=O)O` as the compound, how does the z-score read?
**A.** The z-score was -1.57.

**Q.** For `CC(C)[C@]12O[C@@H]1[C@@H]1O[C@]13[C@]1(O[C@H]1C[C@@H]1C4=C(CC[C@@]13C)C(=O)OC4)[C@H]2O`, which z-score is on record?
**A.** The z-score was -3.53.

**Q.** With `CN(C)NC(=O)CCC(=O)O` as the compound, how does the z-score read?
**A.** Its z-score is -0.178.

**Q.** Which z-score does the source give for `C#CC1(O)CCC2C3CCC4=CC(=O)CCC4(C)C3CCC21C` (stereo not drawn) here?
**A.** The z-score was 0.147.

**Q.** With `CC(C)N(CCNC(=O)CN1CCCC1=O)C(C)C` as the compound, how does the z-score read?
**A.** Its z-score is 0.681.

**Q.** Which z-score does the source give for `Cc1ccccc1-n1c(Cn2ncc3c(N)ncnc32)nc2cccc(C)c2c1=O` here?
**A.** The z-score was -1.02.

**Q.** For `O=C(Nc1ccncc1)C(=O)c1cn(Cc2ccc(Cl)cc2)c2ccccc12`, which z-score is on record?
**A.** Its z-score is -1.01.

**Q.** Which z-score does the source give for `CC1=C(O)C(=O)C=C2C1=CC=C1[C@@]2(C)CC[C@@]2(C)[C@@H]3C[C@](C)(C(=O)O)CC[C@]3(C)CC[C@]12C` here?
**A.** The z-score was -1.07.

**Q.** With `CCN1C[C@]2(OC(=O)c3ccccc3NC(C)=O)CC[C@H](OC)[C@@]34[C@H]5CC6[C@@H](OC)C[C@](O)(C(C[C@@H]23)[C@@H]14)[C@@]5(O)[C@@H]6OC` as the compound, how does the z-score read?
**A.** Its z-score is 0.781.

**Q.** For `CCOC(=O)c1cncn1[C@H](C)c1ccccc1`, which z-score is on record?
**A.** The z-score was 0.512.

**Q.** With `C[C@@H]1CC[C@H]2[C@@H](C)C(=O)O[C@@H]3O[C@@]4(C)CC[C@H]1[C@]32OO4` as the compound, how does the z-score read?
**A.** Its z-score is 0.344.

**Q.** For `COc1cccc2c1[C@]13CCN(CC4CC4)[C@H](C2)[C@]1(OC)CCC(=O)C3`, which z-score is on record?
**A.** Its z-score is 0.213.

**Q.** For `CCCC[N+]1(C)[C@H]2CC(OC(=O)[C@H](CO)c3ccccc3)C[C@H]1[C@H]1O[C@H]12` (stereo partly drawn), which z-score is on record?
**A.** Its z-score is 0.453.

**Q.** For `C[C@]12CC[C@@H]3[C@@H](CCC4=CC(=O)CC[C@@H]43)[C@@H]1CC[C@@H]2OC(=O)CCc1ccccc1`, which z-score is on record?
**A.** The z-score was -2.12.

**Q.** Which z-score does the source give for `c1ccc2c(CN3CCNCC3)cccc2c1` here?
**A.** Its z-score is 0.833.

**Q.** Which z-score does the source give for `CCOP(=O)(OCC)C(C)NC(=O)N(CCCl)N=O` (stereo not drawn) here?
**A.** Its z-score is 0.402.

**Q.** For `c1cc2c(cc1[C@H]1OC[C@H]3[C@H]1CO[C@H]3c1ccc3c(c1)OCO3)OCO2`, which z-score is on record?
**A.** The z-score was 0.142.

**Q.** Which z-score does the source give for `CCC(=O)OC1CCC2C3CCC4=CC(=O)CC[C@@]4(C)C3CC[C@]12C` (stereo partly drawn) here?
**A.** Its z-score is -0.0668.

**Q.** With `CC(O)=C(C#N)C(=O)Nc1cc(Br)ccc1Br` as the compound, how does the z-score read?
**A.** Its z-score is 0.63.

**Q.** With `O=c1[nH]c2ccc(Cl)cc2c(N[C@@H]2CN3CCC2CC3)c1-c1nc2ccccc2[nH]1` as the compound, how does the z-score read?
**A.** Its z-score is -1.04.

**Q.** Which z-score does the source give for `CC[C@@H](C(N)=O)N1CCCC1=O` here?
**A.** Its z-score is 0.655.

**Q.** Which z-score does the source give for `Clc1ccccc1C(c1ccccc1)(c1ccccc1)n1cccn1` here?
**A.** Its z-score is -1.28.

**Q.** Which z-score does the source give for `CC1=NN=C(c2ccc(N)cc2)c2cc3c(cc2C1)OCO3` here?
**A.** The z-score was 0.714.

**Q.** Which z-score does the source give for `NC1=NC(=O)N2CC12` (stereo not drawn) here?
**A.** The z-score was 1.15.

**Q.** For `C1=C2CCCN[C@H]2[C@@H]2C[C@H]1[C@@H]1CCCCN1C2`, which z-score is on record?
**A.** The z-score was 0.304.

tested on: 7G8; test: qHTS profiling for inhibitors of Plasmodium falciparum proliferation (AID 504749); further: nearly all actives have a fitted effect of over 60% in size; further: potency means the concentration at half of the fitted maximal effect;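 on activity, negative = inhibition: 0% = DMSO vehicle and full inhibition = artemisinin control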; details: P. falciparum in erythrocytes, SYBR Green DNA, 72 h; series mostly up to 28.7 µM; activity, negative = inhibition: at the top concentration
In short: (§1)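 In a 72 h erythrocytic culture (37 C, humidified, 5% CO2) at 2.5% hematocrit and 0.3% starting parasitemia, compounds were tested; SYBR Green I in detergent lysis buffer stained parasite DNA overnight.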

**Q.** Which “activity, negative = inhibition” value does the source give for `COC(=O)[C@@H](N)CCCN=C(N)N[N+](=O)[O-]` here?
**A.** Its value is -1.81% (inactive).

**Q.** With `C#CC1(O)CCC2C3CCC4=CC(=O)CCC4(C)C3CCC21C` (stereo not drawn) as the compound, how does the “activity, negative = inhibition” value read?
**A.** The value was -19% (inactive).

**Q.** Which Potency does the source give for `NC1=NC(=O)N2CC12` (stereo not drawn) here?
**A.** The Potency was 10 µM (active).

tested on: AA1029; test: as above; details: P. falciparum in erythrocytes, SYBR Green DNA, 72 h; series mostly up to 28.7 µM; activity, negative = inhibition: at the top concentration
In short: as §1

**Q.** Which “activity, negative = inhibition” value does the source give for `CN(C)[C@@H]1C(=O)C(C(N)=O)=C(O)[C@@]2(O)C(=O)C3=C(O)c4c(O)cccc4[C@@](C)(O)[C@H]3[C@H](O)[C@@H]12` here?
**A.** Its value is -23.4% (inactive).

**Q.** With `COC(=O)[C@@H](N)CCCN=C(N)N[N+](=O)[O-]` as the compound, how does the “activity, negative = inhibition” value read?
**A.** The value was 4.12% (inactive).

**Q.** With `C#CC1(O)CCC2C3CCC4=CC(=O)CCC4(C)C3CCC21C` (stereo not drawn) as the compound, how does the “activity, negative = inhibition” value read?
**A.** Its value is 4.46% (inactive).

tested on: ATS189; test: as above; details: P. falciparum in erythrocytes, SYBR Green DNA, 72 h; series mostly up to 28.7 µM; activity, negative = inhibition: at the top concentration
In short: as §1

**Q.** Which “activity, negative = inhibition” value does the source give for `CN(C)[C@@H]1C(=O)C(C(N)=O)=C(O)[C@@]2(O)C(=O)C3=C(O)c4c(O)cccc4[C@@](C)(O)[C@H]3[C@H](O)[C@@H]12` here?
**A.** Its value is -29.3% (inactive).

**Q.** For `COC(=O)[C@@H](N)CCCN=C(N)N[N+](=O)[O-]`, which “activity, negative = inhibition” value is on record?
**A.** Its value is 5.27% (inactive).

**Q.** Which “activity, negative = inhibition” value does the source give for `C#CC1(O)CCC2C3CCC4=CC(=O)CCC4(C)C3CCC21C` (stereo not drawn) here?
**A.** Its value is 17.3% (inactive).

**Q.** For `NC1=NC(=O)N2CC12` (stereo not drawn), which “activity, negative = inhibition” value is on record?
**A.** Its value is -25.9% (inactive).

tested on: ATS95; test: as above; details: P. falciparum in erythrocytes, SYBR Green DNA, 72 h; series mostly up to 28.7 µM; activity, negative = inhibition: at the top concentration
In short: as §1

**Q.** Which “activity, negative = inhibition” value does the source give for `COC(=O)[C@@H](N)CCCN=C(N)N[N+](=O)[O-]` here?
**A.** Its value is 6.67% (inactive).

**Q.** With `C#CC1(O)CCC2C3CCC4=CC(=O)CCC4(C)C3CCC21C` (stereo not drawn) as the compound, how does the “activity, negative = inhibition” value read?
**A.** Its value is 1.16% (inactive).

**Q.** Which “activity, negative = inhibition” value does the source give for `NC1=NC(=O)N2CC12` (stereo not drawn) here?
**A.** The value was -27.2% (inactive).
